Consider 30 compounds from ChEMBL document CHEMBL4513216, “Probing the Open Global Health Chemical Diversity Library for Multistage-Active Starting Points for Next-Generation Antimalarials” (ACS Infect Dis, 2020).

About 8,600 (12%) of roughly 69,000 compounds showed an effect of 50% or more. Only a selection was taken, and strong results are over-represented in it overall.

The test system of the test is Plasmodium berghei. Briefly: Screen against P. berghei liver stage (PbLuc), transformed with Luciferase, at 10uM. As to conditions: tested at 10 uM. Format: functional, HepG2.
Regarding `CNS(=O)(=O)c1cccc(C(C)NCc2nccn2C(C)C)c1` (stereo not given), the INHIBITION is 23.5%.

As to `O=C(c1ccsc1)N1CCO[C@@H]2CN(Cc3ccccn3)CC[C@@H]2C1`, the INHIBITION came to -31.3%. For `CC(Cc1c(F)cccc1F)NC(=O)Nc1cnn(CC(N)=O)c1` (stereo not given) the value was 31.1%; for `CN1CC2(CCN(C(=O)c3cn4cccnc4n3)CC2)CC1=O`, -28.9%. `COC(=O)c1ccc(C(=O)N2CCC(c3nnc(C)s3)CC2)cc1`: the INHIBITION was 20.4%. The value for `c1nc2c(c(NC3CCC3)n1)CCNCC2` was 17.2%; that for `CCc1nc(NC2CC(=O)N(CC3CCCCC3)C2)ncc1C` (stereo not given) was 2.97%; that for `Cc1nc2ccccc2n1CCNCc1cccc(C#N)c1` was 17.5%.

Turning to `Cc1noc(C)c1CN1CCc2ncnc(-c3ccncc3)c2CC1`, the INHIBITION is 90.1%.

With `COc1ccc(-c2ccnc(N)c2)c(OC)c1`, the INHIBITION is -10.5%. The value for `c1nc2n(c1CN1CCCC1)CCN(C1CCOCC1)CC2` was 80%; that for `CCC=C(C)C(=O)NCCc1csc(N2CCCC2)n1` was 41.4%; that for `CN(Cc1cccnc1)C[C@H]1OC[C@@H]2CCN(C(=O)C3CC3)C[C@@H]21` was 54.8%.

`Cc1cc(C2CCCN(C(=O)Cc3csc(C(C)C)n3)C2)n[nH]1` (stereo not given): the INHIBITION came out at -23.8%. With `CNc1cncc(C2CCCN2Cc2ccn(C)n2)n1` (stereo not given), the INHIBITION was 51.5%. Take `O=C(O)CC1CN(Cc2ccccc2)CCO1` (stereo not given): the INHIBITION is on record as 22.1%. As to `Cc1cc(C)n2nc(C(=O)N3CCCC4(CNC(=O)O4)C3)cc2n1` (stereo not given), the INHIBITION is reported as 27.4%. For `CC(C)SCc1cccc(NC2CCN(C)C2=O)c1` (stereo not given) the value was -13.9%; for `COc1cccc(OCC2CCCN(C(=O)c3cc(C)n[nH]3)C2)c1` (stereo not given), 10.5%. The value for `CC(C)c1noc(CCC(=O)Nc2cc(F)ccc2F)n1` was 34%.

Turning to `Cc1nsc(N2CCN(Cc3cccc(F)c3)CC2)n1`, the INHIBITION is given as 57.6%. For `Cc1nccn1CCN(C)C(=O)c1cn(-c2ccccc2)nn1` the value was -32.6%; for `CCN(CC)C(=O)C1CCCN(c2ncnc3oc(C)nc23)C1` (stereo not given), 3.46%.

On to `O=C(NCc1cccs1)[C@H]1CC[C@@H]2[C@@H](CCN2c2ncccn2)O1`, for which the INHIBITION stood at -50.8%. For `O=C(NC1CCCC1)[C@H]1CC[C@@H]2[C@@H](CCN2c2ncc(F)cn2)O1` the value was -9.54%; for `CCN(CC1CCOC1)C(=O)c1cn2ccc(C)cc2n1` (stereo not given), 30.5%.

With `Cc1nn(C)c(N2CCOCC2)c1CNCc1ccnc(N(C)C)c1`, the INHIBITION stood at 38.7%. The value for `N[C@H]1CN(C(=O)c2ccc3[nH]c(=O)c(=O)[nH]c3c2)C[C@@H]1c1ccccc1` was 34.1%. The value for `CCN(CC)[C@H]1C[C@@H](Cc2cc(CO)on2)C1(C)C` was 17.4%. As for `CCCC(=O)N(CCCN1CCOCC1)c1nc2c(Cl)cccc2s1`, the INHIBITION is 71.4%.
